Test results taken from PubChem BioAssay (Tox21).
Records with an inconclusive call do not appear. The source made the active and inactive calls. Calls come from the whole dose curve; as a rule, active = well fitted cell-killing curve with a large enough effect in the repeat runs; inconclusive = weak or mixed curves, or effect the other way; inactive = flat fitted curve, though single readings scatter.

Assay: qHTS RealTime-Glo MT Cell Viability Assay in HEK293 cells - 40 hour (AID 1224874); note: nearly all actives have a fitted effect of over 50% in size
Conditions: RealTime-Glo luminescence; max response: hits give low values
Text: U.S. Tox21 Program National Center for Advancing Translational Sciences [NCATS] NIH Chemical Genomics Center [NCGC] U.S. Environmental Protection Agency [EPA] National Institutes of Environmental Health Sciences [NIEHS] National Toxicology Program [NTP] U.S. Food and Drug Administration [FDA] Tox21 Assay Overview: Measure of cell viability is critical in the cell-base assay. Analysis of cell viability is necessary for the characterization of cell responses to cytotoxic drugs and environmental stress. A RealTime-Glo MT Cell Viability Assay to monitor cell viability in real time of continues cell culture during 40 hours of compound treatment was used to screen Tox21 10K library compounds in Hek293 cells. The RealTime-Glo MT Cell Viability Assay is a nonlytic, homogeneous, bioluminescent method to measure cell viability in real time using a simple, plate-based method. The assay involves adding NanoLuc luciferase and a cell-permeant prosubstrate to cells in culture. Viable cells reduce the proprietary prosubstrate to generate a substrate for NanoLuc luciferase. This substrate diffuses from cells into the surrounding culture medium, where it is rapidly used by the NanoLuc Enzyme to produce a luminescent signal. The signal correlates with the number of viable cells, making the assay well suited for cytotoxicity studies.
Tox21 Assay Protocol Summary: The mixture of Hek293 cell suspension and reagents were dispensed at 600cells/6 ul/well in 1536-well tissue culture treated black solid bottom plates using a Multidrop dispenser. After the assay plates were incubated at a 37 C/5% CO2 incubator for 5 hours, 23 nL of compounds dissolved in DMSO, positive and negative controls was transferred to the assay plate by a pintool work station. The plates were incubated at 37 C for 40 hours. The luminescence intensity were measured at 0h, 8h, 16h, 24h, 32h and 40h time points using ViewLux plate reader during compound treatment.
% is set by controls: 0 for no effect and ±100 for the full control effect.

Which max response does the source give for `Cc1coc2c1CCC(C)C2` (stereo not given) here?
The max response was 15.4% (inactive).

Which max response does the source give for `CN(C)CCc1ccc(O)cc1` here?
The max response was 11.4% (inactive).

Which max response does the source give for `CCCCOP(=O)(O)OCCCC` here?
Its max response is 0.827% (inactive).

With `O=CNC(N1CCN(C(NC=O)C(Cl)(Cl)Cl)CC1)C(Cl)(Cl)Cl` (stereo not given) as the molecule, how does the max response read?
Its max response is -2.73% (inactive).

Which max response does the source give for `CNNC` here?
The max response was -7.62% (inactive).

Which max response does the source give for `CCNc1nc(NC(C)C)nc(OC)n1` here?
Its max response is -7.59% (inactive).

With `Nc1cnn(-c2ccccc2)c(=O)c1Cl` as the molecule, how does the max response read?
Its max response is 20.5% (inactive).

Which max response does the source give for `COC(=O)c1ccccc1S(=O)(=O)NC(=O)N(C)c1nc(C)nc(OC)n1` here?
The max response was 10.1% (inactive).

With `COc1cc(OC)nc(NC(=O)NS(=O)(=O)c2ncccc2C(=O)N(C)C)n1` as the molecule, how does the max response read?
The max response was 7.6% (inactive).

With `O=S(=O)(O)C(F)(F)C(F)(F)C(F)(F)C(F)(F)C(F)(F)C(F)(F)F` as the molecule, how does the max response read?
Its max response is 2.43% (inactive).

Which max response does the source give for `O=C1c2ccccc2C(=O)c2ccccc21` here?
The max response was 18.9% (inactive).

With `CS(=O)(=O)c1cc(C(F)(F)F)ccc1C(=O)c1cnoc1C1CC1` as the molecule, how does the max response read?
Its max response is -3.5% (inactive).

Which max response does the source give for `CC(C(=O)c1ccccc1)N(C)C` (stereo not given) here?
The max response was 2.47% (inactive).

Which max response does the source give for `O=C(CCCN1CCC(n2c(=O)[nH]c3ccccc32)CC1)c1ccc(F)cc1` here?
The max response was -27.9% (inactive).

For `CCOP(=S)(OCC)Oc1cc(-c2ccccc2)on1`, which max response is on record?
Its max response is -12.9% (inactive).

With `CCOc1nc(C(Cl)(Cl)Cl)ns1` as the molecule, how does the max response read?
Its max response is 3% (inactive).

For `BrCCCCCCBr`, which max response is on record?
The max response was 2.7% (inactive).

Which max response does the source give for `CCCCP(CCCC)CCCC` here?
Its max response is -4.34% (inactive).

Which max response does the source give for `CCN(CC)C(C)C(=O)c1ccccc1` (stereo not given) here?
Its max response is 2.31% (inactive).

With `O=NN1CCCCC1` as the molecule, how does the max response read?
Its max response is 1.37% (inactive).

For `O=[N+]([O-])c1cccc2cccnc12`, which max response is on record?
Its max response is -7.09% (inactive).

With `ClC(Br)Br` as the molecule, how does the max response read?
The max response was 9.83% (inactive).

For `N#Cc1c(Cl)cccc1Cl`, which max response is on record?
Its max response is 18.9% (inactive).

Which max response does the source give for `CN(N=O)C(N)=O` here?
Its max response is 10.1% (inactive).

With `COc1cc(OC)nc(NC(=O)NS(=O)(=O)c2ncccc2OCC(F)(F)F)n1` as the molecule, how does the max response read?
Its max response is 0.591% (inactive).

For `CC(N)=S`, which max response is on record?
The max response was 1.38% (inactive).

With `CNC(=O)Oc1cccc(C(C)C)c1` as the molecule, how does the max response read?
The max response was -3.66% (inactive).

With `NC(=S)C(N)=S` as the molecule, how does the max response read?
Its max response is 4.8% (inactive).

Which max response does the source give for `CCC(=O)C(CCN(C)C)(c1ccccc1)c1ccccc1` here?
Its max response is -20.5% (inactive).

Which max response does the source give for `CC1(C)CON(Cc2ccccc2Cl)C1=O` here?
The max response was -0.432% (inactive).

With `c1cc2c(c(N3CCNCC3)c1)OCCO2` as the molecule, how does the max response read?
The max response was -2.14% (inactive).

For `Cc1cc(C)c(C(=O)P(=O)(C(=O)c2c(C)cc(C)cc2C)c2ccccc2)c(C)c1`, which max response is on record?
The max response was -8.76% (inactive).

With `Cc1nc(N)nc(N)n1` as the molecule, how does the max response read?
The max response was -3.78% (inactive).

Which max response does the source give for `O=[N+]([O-])c1cc(Cl)c(Cl)c(Cl)c1` here?
The max response was 5.08% (inactive).

For `CCOP(=S)(Oc1cnc(C(C)(C)C)nc1)OC(C)C` (stereo not given), which max response is on record?
The max response was -10.5% (inactive).

Which max response does the source give for `CCS(=O)(=O)C(C)(C)S(=O)(=O)CC` here?
Its max response is 3.47% (inactive).

With `CCCSC(=O)Cl` as the molecule, how does the max response read?
Its max response is 9.13% (inactive).

With `CC(=O)Nc1cc([As](=O)(O)O)ccc1O` as the molecule, how does the max response read?
The max response was -9.14% (inactive).

With `CCS(=O)(=O)CCSP(=O)(OC)OC` as the molecule, how does the max response read?
Its max response is 10.4% (inactive).

With `CCc1cc2c(s1)-n1c(C)nnc1CN=C2c1ccccc1Cl` as the molecule, how does the max response read?
Its max response is -28.6% (inactive).
